Results reported in PubChem BioAssay (NCI).
The panel holds about 83,000 compounds, 20% with a hit somewhere; the sample as a whole holds those more often.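 Single-concentration screen, 48 h exposure, 96-well plates. Endpoint: percent growth. Below 10 = active.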 A number with no mark means an inactive call. The source made the active and inactive calls.

Tested on: UO-31 renal
Assay: NCI-60 one-dose screen, 48 h (100 = growth as untreated, 0 = no growth, -100 = all killed)
Settings: 10 µM

SMILES | growth
CN1CCN(c2ccc(Nc3nc(NCCCNC(=O)c4ccc(F)cc4)c4sccc4n3)cc2)CC1 | 71.6%
O=C(CS(=O)(=O)c1oc(-c2ccc(Cl)cc2)nc1S(=O)(=O)c1ccc(Cl)cc1)N1CCOCC1 | -19.9% (active)
COc1ccc(C(=O)NC(=S)N2CCN(c3ncnc4c3cnn4-c3ccccc3)CC2)cc1 | 69%
COc1cccc(COc2ccc(/C=C3\Oc4cc(O)ccc4C3=O)cc2)c1 | -64.7% (active)
O=C(O)CCCCCCCCCCN1C(=O)/C(=C/c2cnc(-c3ccc(Cl)cc3)s2)SC1=S | 38.1%
COc1cccc(C(N)=Nc2ccc(OCCCCCCn3cncn3)cc2)c1 | 45.4%
CN(C)c1cccc2c(S(=O)(=O)Nc3cccc(-c4csc(NC(=O)CCCCCN5CCN(c6cc7c(cc6F)C(=O)N(C6CCC(=O)NC6=O)C7=O)CC5)n4)c3)cccc12 (stereo not drawn) | 70%
Cc1ccc(C(C)C)cc1NC(=O)c1ccccc1O | 16.6%
NC(=Nc1ccc(OCCCCCCCCn2ccnn2)cc1)c1ccccc1 | 40.7%
O=c1[nH][nH]c(Nc2ccccc2)c1N=Nc1ccc(F)cc1 | 66.2%
COc1ccc2[nH]c(O)c(N=NC(=O)c3cc(-c4ccc(C)cc4)nc4ccccc34)c2c1 | 69.9%
CN1C(=O)/C(=C/c2nccs2)SC1=S | 78.7%
CNC(=O)c1cc(-c2ccc(NC(=O)Nc3ccc(C)cc3)cc2)nc2cccnc12 | 63.9%
CC(=O)NNc1ccc2nnc(-c3ccc(Br)cc3)n2n1 | 82.1%
O=c1oc2ccc(-c3ccc(F)cc3F)cc2c(=O)n1-c1ccc(F)c(Cl)c1 | -5.43% (active)
CCN1CCN(c2ccc(NC(=O)Nc3ccc(-c4cc(C(=O)NC(C)C)c5ncccc5n4)cc3)cc2C(F)(F)F)CC1 | -94.5% (active)
COC(=O)C(Cc1ccc(O)c(O)c1)NC(=O)C(CSC/C=C(\C)CCCC(C)CCCC(C)CCCC(C)C)NC(C)=O (stereo not drawn) | 43.7%

SMILES | growth
CN1CCN(c2ccc(Nc3nc(NCCCNC(=O)c4ccc(Cl)cc4)c4sccc4n3)cc2)CC1 | 67.3%
CCCCCCCCCCCCCCCCCCCC(=O)NCCc1c[nH]c2ccc(O)cc12 | 71.9%
CCCCCc1ccc(S(=O)(=O)N(C(C)=O)c2cc(-c3csc(N(C)C(C)=O)n3)ccc2N2CCN(C)CC2)cc1 | 41.8%
COc1ccc2[nH]c(O)c(N=NC(=O)COc3ccc(NC(=O)Nc4ccc(Cl)cc4)cc3)c2c1 | 90.3%
CCCCCCCCCCCCCCCCCCCC(=O)NCCc1c[nH]c2ccc(OC(=O)NOCCOCCOCCOCCOCCOCCOCCOCCOCCOCCOCCOCCOCCOCCOCCOCCOCCOCCOCCOCCOCCOCCOC)cc12 | 61.8%
CC1(C)CC[C@]2(C(=O)N3CCOCC3)CC[C@]3(C)C(=CC[C@@H]4[C@@]5(C)CC[C@H](NCO)C(C)(C)[C@@H]5CC[C@]43C)[C@H]2C1 | -100% (active)
Cc1ccc(-c2cc(C(=O)N=Nc3c(O)[nH]c4ccc(Br)cc34)c3ccccc3n2)cc1 | 52.2%
CCC(C)S(=O)(=O)c1oc(-c2ccc(C)cc2)nc1S(=O)(=O)c1ccccc1 (stereo not drawn) | -100% (active)
CCCCCc1ccc(S(=O)(=O)Nc2cc(-c3csc(N(C)C(C)=O)n3)ccc2N2CCN(C)CC2)cc1 | 33.1%
C/C(=C\CC/C=C(\C)CC/C=C(\C)CC[C@@H](O)C(C)(C)O)CC/C=C(\C)CC[C@@H](O)C(C)(C)O | 30.5%
CC(C)C(=O)Nc1ccc(C(=O)NC(=S)Nc2ccc(C(=O)O)cc2)cc1 | 88.4%
CN1CCN(c2ccc(Nc3nc(N4CCN(S(=O)(=O)c5ccc(F)cc5)CC4)c4sccc4n3)cc2)CC1 | -87.1% (active)
O=C(Cn1cc(CSc2nnc3oc4ccccc4n23)nn1)Nc1ccc(Br)cc1 | 74.2%
CC1(C)CC[C@]2(C(=O)NCCCNCCCCNCCCN)CC[C@]3(C)C(=CC[C@@H]4[C@@]5(C)Cc6c([nH]c7ccccc67)C(C)(C)[C@@H]5CC[C@]43C)[C@H]2C1 | 71%
COc1ccc(CCN2C(=O)/C(=C/c3csc(C#N)n3)SC2=S)cc1 | -43.9% (active)
CC(=O)Nc1nc(-c2ccc(N3CCN(C)CC3)c(NS(=O)(=O)c3ccc(C(F)(F)F)cc3)c2)cs1 | 24.9%
